Results as given in PubChem BioAssay AID1159580 (chemical genetic matrix, 2015).
Values joined by “and” are separate entries in the source; they are usually repeats but may differ in a detail not shown here. Equal entries are not always repeated. Out of some 5,500 compounds screened, about 2,000 (36%) were called active. Roughly 18% stayed inconclusive and do not appear here. Rule as the data show it: active = normalized growth mostly below about 0.91 (no sharp cut-off); inconclusive = no clear call, values can overlap the other calls; inactive = mostly above about 0.92. Some of the results follow.

Experiment: chemical genetic growth profiling, strain panel (AID 1159580);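 also: tested at 20 µM; growth read once vehicle control cultures reached saturation at 30 °C; 1 = growth at the plate median or of vehicle wells; lower values mean less growth of the strain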
Settings: S. cerevisiae deletion strains, growth OD

Measured: normalized growth

NCCc1ccc(O)c(O)c1
inactive: locus YAL013W, strain DEP1, active compounds read low 1 and 0.968 | locus YAL021C, strain ccr4, active compounds read low 1.01 | locus YAL026C, strain drs2, active compounds read low 1 | locus YAL030W, strain snc1, active compounds read low 1.01 | locus YAL040C, strain CLN3, active compounds read low 0.983 | locus YBL061C, strain skt5, active compounds read low 0.998 | locus YBR009C, strain hhf1, active compounds read low 0.978 | locus YBR021W, strain FUR4, active compounds read low 0.999 | locus YBR023C, strain chs3, active compounds read low 1 | locus YBR171W, strain sec66, active compounds read low 0.997 | locus YBR229C, strain ROT2, active compounds read low 1 | locus YBR231C, strain swc5, active compounds read low 0.997 | locus YBR279W, strain paf1, active compounds read low 1 | locus YCL011C, strain gbp2, active compounds read low 0.981 | locus YCL016C, strain dcc1, active compounds read low 0.991 | locus YCL029C, strain bik1, active compounds read low 0.965 | locus YCL061C, strain MRC1 (second series), active compounds read low 0.997 | locus YCL061C, strain MRC1, active compounds read low 0.987 | locus YCL069W, strain vba3, active compounds read low 0.981 | locus YCR088W, strain abp1, active compounds read low 0.995 | locus YDL005C, strain med2, active compounds read low 1 | locus YDL035C, strain GPR1, active compounds read low 1.01 | locus YDL040C, strain nat1, active compounds read low 1.01 | locus YDL074C, strain BRE1, active compounds read low 0.978 | locus YDL101C, strain DUN1, active compounds read low 0.988 | locus YDL134C, strain PPH21, active compounds read low 1.04 | locus YDL185W, strain tfp1, active compounds read low 0.979 | locus YDL192W, strain arf1, active compounds read low 0.995 | locus YDR001C, strain nth1, active compounds read low 1 | locus YDR069C, strain doa4, active compounds read low 0.999 | locus YDR101C, strain arx1, active compounds read low 1.01 | locus YDR137W, strain rgp1, active compounds read low 1.03 | locus YDR150W, strain NUM1, active compounds read low 0.992 | locus YDR159W, strain sac3, active compounds read low 1.03 | locus YDR162C, strain NBP2, active compounds read low 1 | locus YDR195W, strain ref2 1.01 | locus YDR297W, strain sur2, active compounds read low 1 | locus YDR318W, strain mcm21, active compounds read low 0.988 | locus YDR334W, strain swr1, active compounds read low 0.996 | locus YDR335W, strain msn5, active compounds read low 1.01 | locus YDR363W, strain ESC2, active compounds read low 0.998 | locus YDR388W, active compounds read low 1 | locus YDR392W, strain spt3, active compounds read low 0.993 | locus YDR502C, strain sam2, active compounds read low 0.998 | locus YEL003W, strain gim4, active compounds read low 0.977 | locus YEL037C, strain rad23, active compounds read low 1 | locus YEL061C, strain CIN8 (second series), active compounds read low 1.02 | locus YEL061C, strain CIN8, active compounds read low 0.997 | locus YER002W, strain NOP16, active compounds read low 1.01 | locus YER015W, strain faa2, active compounds read low 1.02 | locus YER016W, strain bim1, active compounds read low 1 | locus YER110C, active compounds read low 0.984 | locus YER111C, strain swi4, active compounds read low 0.993 | locus YER155C, strain BEM2 (second series), active compounds read low 1 | locus YER155C, strain BEM2, active compounds read low 1 | locus YER167W, strain BCK2, active compounds read low 0.995 | locus YFR010W, strain ubp6, active compounds read low 0.984 | locus YGL078C, strain dbp3, active compounds read low 1 | locus YGL086W, strain mad1, active compounds read low 0.998 | locus YGL167C, strain pmr1, active compounds read low 1.02 | locus YGL173C, strain kem1, active compounds read low 0.98 | locus YGL227W, strain vid30, active compounds read low 1 | locus YGL240W, strain doc1, active compounds read low 1.01 | locus YGL248W, strain PDE1, active compounds read low 0.961 | locus YGL253W, strain hxk2, active compounds read low 0.989 | locus YGR135W, strain pre9, active compounds read low 0.95 | locus YGR229C, strain SMI1, active compounds read low 1.02 | locus YGR252W, strain gcn5, active compounds read low 1.01 | locus YHR013C, strain ard1, active compounds read low 0.993 | locus YHR027C, strain rpn1, active compounds read low 1 | locus YHR030C, strain SLT2, active compounds read low 1 and 1.04 and 1.03 | locus YHR079C, strain IRE1 (second series), active compounds read low 0.994 | locus YHR079C, strain IRE1, active compounds read low 1.03 and 1.04 | locus YHR094C, strain hxt1, active compounds read low 0.996 | locus YHR129C, strain ARP1, active compounds read low 1.01 | locus YHR142W, strain chs7, active compounds read low 1 | locus YHR200W, strain rpn10, active compounds read low 0.994 | locus YIL066C, strain RNR3, active compounds read low 0.987 | locus YIL073C, strain SPO22, active compounds read low 0.891 | locus YIL125W, strain kgd1, active compounds read low 1 | locus YIR030C, strain dcg1, active compounds read low 0.982 | locus YJL092W, strain hpr5, active compounds read low 1.01 | locus YJL095W, strain BCK1 (second series), active compounds read low 1.01 | locus YJL095W, strain BCK1, active compounds read low 0.972 and 1.03 | locus YJL115W, strain asf1, active compounds read low 1.01 | locus YJL129C, strain trk1, active compounds read low 0.998 | locus YJL134W, strain LCB3, active compounds read low 1 | locus YJL154C, strain vps35, active compounds read low 1.01 | locus YJL164C, strain tpk1, active compounds read low 1.01 | locus YJL166W, strain qcr8, active compounds read low 1 | locus YJL168C, strain set2, active compounds read low 1.01
